According to PubChem BioAssay:
Calls of active or inactive are those of the source.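 Rule for the calls: active = Her2 level under about 52% in both replicate screens, with viability over 70% of control (limit read from the data); inconclusive = Her2 under the limit in one screen only, or viability under 70%; inactive = Her2 level above the set limit.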

System: not listed separately
Test: Her2 expression decrease, cell viability multiplex – SKBR3 breast tumor cells, AlphaScreen, ATP viability, primary screen (AID 461);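 for Her2 level: lower value means less Her2 protein in the cells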;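 for viability: percent of carrier control wells set as 100% viability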
Details: SKBR3 Her2 protein level, 18-24 h, measured here: SKBR3 viability, ATP luminescence, at 10 µM

| SMILES | viability |
| --- | --- |
| CCCc1cc(C(=O)Nc2ccccc2SC)no1 | 86% |
| Cc1ccc(C(=O)OCC(=O)Nc2ccc3c(c2)OCO3)o1 | 110% |
| COC(=O)C(C#N)C(=C1C(=O)CC(C)(C)CC1=O)c1ccc(O)cc1 (stereo not given) | 90% |
| COC(=O)c1cc(OC)c(OC)cc1NC(=O)c1ccc(Br)o1 | 85.5% |
| COc1cccc(NC(=O)CSc2nnc(Cc3cccn3C)n2-c2ccc(F)cc2)c1 | 94.5% |
| CCOc1ccc(N(CC(=O)OC)S(=O)(=O)c2ccc(OC)c(OC)c2)cc1 | 108% |
| COC(=O)C1=C(C)NC(C)=C(C(=O)OC)C1C1CC=CCC1 (stereo not given) | 85% |
| CCCCCn1c(=O)[nH]c2cc(C(=O)NCCN3CCOCC3)ccc2c1=O | 99.5% |
| COc1ccccc1OCC(=O)N1CCN(c2ccccc2OC)CC1 | 93.5% |
| COc1cccc(-c2nc(CS(=O)(=O)CC(=O)N3CCN(c4ccccn4)CC3)c(C)o2)c1 | 90% |
| CC1C(=O)C(C)C(c2cccs2)NC1c1cccs1 (stereo not given) | 83% |
| COc1ccc(N2C(=O)CCC(C(=O)N3CCCCC3)C2c2ccc(OC)c(OC)c2)cc1 (stereo not given) | 100% |
| COc1cccc(NC(=O)c2nc3nc(C)cc(C(F)F)n3n2)c1 | 100% |
| O=C(NCCN1CCOCC1)c1ccc2c(c1)N(Cc1ccccc1F)C(=O)CS2 | 94% |
| CCn1cc(C(=O)NCc2ccccc2OC)c(=O)c2cc(S(=O)(=O)N(C)C)ccc21 | 78.5% |
| CC1Cn2c(nnc2-c2ccc(F)cc2)S1 (stereo not given) | 112% |
| COc1ccc(NC(=O)CN(c2ccc(C(C)C)cc2)S(=O)(=O)c2c(C)noc2C)cc1OC | 90.5% |
| Cc1cc(C)c(C(=O)Nc2ccc(S(=O)(=O)Nc3onc(C)c3C)cc2)c(C)c1 | 110% |
| COc1ccc(C2CC(c3ccco3)n3ncnc3N2)cc1 (stereo not given) | 88% |
| CCCCn1c(CN2CCN(c3ccccc3)CC2)nc2c1c(=O)n(C)c(=O)n2C | 89% |

| SMILES | viability |
| --- | --- |
| Cc1ccccc1NC(=O)C1CCCN(S(=O)(=O)c2cnc[nH]2)C1 (stereo not given) | 85.5% |
| CCOC(=O)C1CCCN(C(=O)c2cn(C)c(=O)c3cc(OC)c(OC)cc23)C1 (stereo not given) | 96.5% |
| O=C(C1CCN(S(=O)(=O)c2cccc3cccnc23)CC1)N1CCN(C2CCCCC2)CC1 | 102% |
| Cc1nnc2n(-c3ccc(Cl)cc3)c(=O)c3c4c(sc3n12)CN(C)CC4 | 84% |
| COc1ccc(OC)c(NC(=O)c2nnn(Cc3ccc(Br)cc3F)c2N)c1 | 80% |
| CCCOc1ccc2ccccc2c1/C=N/n1cnnc1 | 93% |
| CCOC(=O)C(C)(C)Sc1nc2c(cnn2-c2ccc(Cl)cc2)c(=O)[nH]1 | 76% |
| Cc1cccc(N2C(=O)CC(N3CCN(c4cccc(C(F)(F)F)c4)CC3)C2=O)c1 (stereo not given) | 94.5% |
| CC(=O)N1c2c(cc(Br)cc2S(=O)(=O)N2CCN(c3ccccn3)CC2)CC1C (stereo not given) | 80.5% |
| O=C(O)c1ccc2c(c1)C(=O)N(c1ccc(Cl)cn1)C2=O | 98% |
| CC(=O)c1sc(NC(=O)C2COc3ccccc3O2)nc1C (stereo not given) | 102% |
| COc1ccc(OC)c2[nH]c(=O)c(CCNC(=O)C(C)C)cc12 | 109% |
| COc1ccc(NC(=O)c2cc(C3CC3)on2)c(OC)c1 | 96.5% |
| Cc1noc(C(=O)Nc2ccc3c(c2)OCO3)c1Cl | 84.5% |
| CCC(CC)C(=O)NCCc1cc2ccc(C)cc2[nH]c1=O | 99% |
| CCCS(=O)(=O)N1CCN(C(=O)c2cccnc2)CC1 | 97% |
| CCCCn1c2c(c3ccccc31)CCc1nonc1-2 | 107% |
| COc1ccc(-c2[nH]c(-c3cccc(OC)c3)nc2SCC(=O)NCc2ccco2)cc1 | 95.5% |
| CC1=C(C(=O)OCc2ccccc2)C(c2ccco2)n2ncnc2N1 (stereo not given) | 98.5% |
| Cc1c(C)n(C)c2ccc(C(=O)NCc3cccs3)cc12 | 93.5% |

Biological target: Receptor tyrosine-protein kinase erbB-2 (Homo sapiens) (UniProt P04626)
Test: as above
Details: 18-24 h, at 10 µM, stronger effect = lower value

Chain of Receptor tyrosine-protein kinase erbB-2 (Homo sapiens) (P04626 whole entry, looked up): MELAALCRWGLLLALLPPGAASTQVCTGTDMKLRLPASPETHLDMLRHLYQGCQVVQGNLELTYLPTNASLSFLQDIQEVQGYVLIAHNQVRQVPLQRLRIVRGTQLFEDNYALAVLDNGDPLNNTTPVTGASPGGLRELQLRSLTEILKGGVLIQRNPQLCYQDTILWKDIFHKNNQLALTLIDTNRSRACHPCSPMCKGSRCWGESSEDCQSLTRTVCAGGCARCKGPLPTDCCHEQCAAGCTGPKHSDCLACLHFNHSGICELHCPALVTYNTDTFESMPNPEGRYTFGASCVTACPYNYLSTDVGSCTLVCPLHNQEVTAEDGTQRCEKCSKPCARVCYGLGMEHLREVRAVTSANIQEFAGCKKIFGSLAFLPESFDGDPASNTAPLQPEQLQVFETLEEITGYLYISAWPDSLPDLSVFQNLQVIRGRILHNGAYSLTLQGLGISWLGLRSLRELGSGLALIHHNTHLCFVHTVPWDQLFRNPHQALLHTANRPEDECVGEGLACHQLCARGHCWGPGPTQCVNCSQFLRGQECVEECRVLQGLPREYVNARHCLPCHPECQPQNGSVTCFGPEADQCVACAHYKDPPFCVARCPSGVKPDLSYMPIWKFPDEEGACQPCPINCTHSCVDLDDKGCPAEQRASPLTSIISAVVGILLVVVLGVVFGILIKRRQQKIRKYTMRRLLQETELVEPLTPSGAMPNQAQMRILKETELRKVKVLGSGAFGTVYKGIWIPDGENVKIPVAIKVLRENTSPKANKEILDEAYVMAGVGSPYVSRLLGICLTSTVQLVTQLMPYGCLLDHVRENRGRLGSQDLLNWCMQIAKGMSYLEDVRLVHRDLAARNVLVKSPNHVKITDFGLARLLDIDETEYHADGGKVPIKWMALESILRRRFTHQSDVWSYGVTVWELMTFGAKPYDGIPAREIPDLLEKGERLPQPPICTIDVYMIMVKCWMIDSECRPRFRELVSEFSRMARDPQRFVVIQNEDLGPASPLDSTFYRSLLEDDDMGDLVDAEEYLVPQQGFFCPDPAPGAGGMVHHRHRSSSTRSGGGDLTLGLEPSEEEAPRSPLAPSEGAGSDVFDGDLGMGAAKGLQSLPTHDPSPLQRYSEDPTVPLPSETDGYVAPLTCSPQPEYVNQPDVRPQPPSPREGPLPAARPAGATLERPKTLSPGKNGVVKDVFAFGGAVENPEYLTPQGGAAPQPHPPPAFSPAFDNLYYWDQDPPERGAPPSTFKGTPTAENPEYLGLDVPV

| SMILES | Her2 level |
| --- | --- |
| CCCc1cc(C(=O)Nc2ccccc2SC)no1 | 90.5% (inactive) |
| Cc1ccc(C(=O)OCC(=O)Nc2ccc3c(c2)OCO3)o1 | 118% (inactive) |
| COC(=O)C(C#N)C(=C1C(=O)CC(C)(C)CC1=O)c1ccc(O)cc1 (stereo not given) | 92.5% (inactive) |
| COC(=O)c1cc(OC)c(OC)cc1NC(=O)c1ccc(Br)o1 | 84% (inactive) |
| COc1cccc(NC(=O)CSc2nnc(Cc3cccn3C)n2-c2ccc(F)cc2)c1 | 115% (inactive) |
| CCOc1ccc(N(CC(=O)OC)S(=O)(=O)c2ccc(OC)c(OC)c2)cc1 | 122% (inactive) |
| COC(=O)C1=C(C)NC(C)=C(C(=O)OC)C1C1CC=CCC1 (stereo not given) | 90.5% (inactive) |
| CCCCCn1c(=O)[nH]c2cc(C(=O)NCCN3CCOCC3)ccc2c1=O | 88% (inactive) |
| COc1ccccc1OCC(=O)N1CCN(c2ccccc2OC)CC1 | 124% (inactive) |
| COc1cccc(-c2nc(CS(=O)(=O)CC(=O)N3CCN(c4ccccn4)CC3)c(C)o2)c1 | 112% (inactive) |
| CC1C(=O)C(C)C(c2cccs2)NC1c1cccs1 (stereo not given) | 100% (inactive) |
| COc1ccc(N2C(=O)CCC(C(=O)N3CCCCC3)C2c2ccc(OC)c(OC)c2)cc1 (stereo not given) | 90.5% (inactive) |
| COc1cccc(NC(=O)c2nc3nc(C)cc(C(F)F)n3n2)c1 | 106% (inactive) |
| O=C(NCCN1CCOCC1)c1ccc2c(c1)N(Cc1ccccc1F)C(=O)CS2 | 100% (inactive) |
| CCn1cc(C(=O)NCc2ccccc2OC)c(=O)c2cc(S(=O)(=O)N(C)C)ccc21 | 89% (inactive) |
| CC1Cn2c(nnc2-c2ccc(F)cc2)S1 (stereo not given) | 105% (inactive) |
| COc1ccc(NC(=O)CN(c2ccc(C(C)C)cc2)S(=O)(=O)c2c(C)noc2C)cc1OC | 99% (inactive) |
| Cc1cc(C)c(C(=O)Nc2ccc(S(=O)(=O)Nc3onc(C)c3C)cc2)c(C)c1 | 100% (inactive) |
| COc1ccc(C2CC(c3ccco3)n3ncnc3N2)cc1 (stereo not given) | 97% (inactive) |
| CCCCn1c(CN2CCN(c3ccccc3)CC2)nc2c1c(=O)n(C)c(=O)n2C | 105% (inactive) |

| SMILES | Her2 level |
| --- | --- |
| Cc1ccccc1NC(=O)C1CCCN(S(=O)(=O)c2cnc[nH]2)C1 (stereo not given) | 108% (inactive) |
| CCOC(=O)C1CCCN(C(=O)c2cn(C)c(=O)c3cc(OC)c(OC)cc23)C1 (stereo not given) | 99.5% (inactive) |
| O=C(C1CCN(S(=O)(=O)c2cccc3cccnc23)CC1)N1CCN(C2CCCCC2)CC1 | 102% (inactive) |
| Cc1nnc2n(-c3ccc(Cl)cc3)c(=O)c3c4c(sc3n12)CN(C)CC4 | 98% (inactive) |
| COc1ccc(OC)c(NC(=O)c2nnn(Cc3ccc(Br)cc3F)c2N)c1 | 88% (inactive) |
| CCCOc1ccc2ccccc2c1/C=N/n1cnnc1 | 91% (inactive) |
| CCOC(=O)C(C)(C)Sc1nc2c(cnn2-c2ccc(Cl)cc2)c(=O)[nH]1 | 91% (inactive) |
| Cc1cccc(N2C(=O)CC(N3CCN(c4cccc(C(F)(F)F)c4)CC3)C2=O)c1 (stereo not given) | 74.5% (inactive) |
| CC(=O)N1c2c(cc(Br)cc2S(=O)(=O)N2CCN(c3ccccn3)CC2)CC1C (stereo not given) | 106% (inactive) |
| O=C(O)c1ccc2c(c1)C(=O)N(c1ccc(Cl)cn1)C2=O | 111% (inactive) |
| CC(=O)c1sc(NC(=O)C2COc3ccccc3O2)nc1C (stereo not given) | 97.5% (inactive) |
| COc1ccc(OC)c2[nH]c(=O)c(CCNC(=O)C(C)C)cc12 | 118% (inactive) |
| COc1ccc(NC(=O)c2cc(C3CC3)on2)c(OC)c1 | 91.5% (inactive) |
| Cc1noc(C(=O)Nc2ccc3c(c2)OCO3)c1Cl | 75% (inactive) |
| CCC(CC)C(=O)NCCc1cc2ccc(C)cc2[nH]c1=O | 95% (inactive) |
| CCCS(=O)(=O)N1CCN(C(=O)c2cccnc2)CC1 | 98.5% (inactive) |
| CCCCn1c2c(c3ccccc31)CCc1nonc1-2 | 108% (inactive) |
| COc1ccc(-c2[nH]c(-c3cccc(OC)c3)nc2SCC(=O)NCc2ccco2)cc1 | 85.5% (inactive) |
| CC1=C(C(=O)OCc2ccccc2)C(c2ccco2)n2ncnc2N1 (stereo not given) | 95% (inactive) |
| Cc1c(C)n(C)c2ccc(C(=O)NCc3cccs3)cc12 | 87.5% (inactive) |
